Source: the supplement of paper PMC8728848
The entries come from a sample that favours the strongest signals as a whole.

Key:
Assay in all cases: glycan array binding signal (z-score within array); higher = stronger binding
Conditions in all cases: glycan notation: IUPAC condensed, linker removed
[1] = biological target: Fuc(a1-2)Gal(b1-4)GlcNAc(b1-2)[Fuc(a1-2)Gal(b1-4)GlcNAc(b1-4)]Man(a1-3)[Fuc(a1-2)Gal(b1-4)GlcNAc(b1-2)Man(a1-6)]Man(b1-4)GlcNAc(b1-4)GlcNAc
Summary of the method: (§1)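 The Consortium for Functional Glycomics database supplied 3228 glycan arrays, of which those lacking an available protein sequence were dropped. The binding signal, a within-array Z-score, was averaged across arrays of the same protein sequence and across linkers. Negative scores can be read as non-binding.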

[2] = biological target: Fuc(a1-2)Gal(b1-4)GlcNAc(b1-3)[Fuc(a1-2)Gal(b1-4)GlcNAc(b1-6)]GalNAc
Summary of the method: as §1

[3] = biological target: Fuc(a1-2)Gal(b1-4)GlcNAc(b1-6)GalNAc
Summary of the method: as §1

[4] = biological target: Fuc(a1-2)[Gal(a1-3)]Gal(b1-3)GlcNAc(b1-6)GalNAc
Summary of the method: as §1

[5] = biological target: Fuc(a1-2)[Gal(a1-3)]Gal(b1-4)GlcNAc
Summary of the method: as §1

[6] = biological target: Fuc(a1-2)[Gal(a1-3)]Gal(b1-4)GlcNAc(b1-2)Man
Summary of the method: as §1

[7] = biological target: Fuc(a1-2)[Gal(a1-3)]Gal(b1-4)GlcNAc(b1-3)[Fuc(a1-2)[Gal(a1-3)]Gal(b1-4)GlcNAc(b1-6)]GalNAc
Summary of the method: as §1

[8] = biological target: Fuc(a1-2)[GalNAc(a1-3)]Gal(b1-4)GlcNAc(b1-6)GalNAc
Summary of the method: as §1

[9] = biological target: Fuc(a1-2)[GalNAc(a1-4)]Gal(b1-4)GlcNAc
Summary of the method: as §1

[10] = biological target: Gal(a1-4)Gal(b1-4)GlcNAc(b1-2)Man(a1-3)[Gal(a1-4)Gal(b1-4)GlcNAc(b1-2)Man(a1-6)]Man(b1-4)GlcNAc(b1-4)GlcNAc
Summary of the method: as §1

Gal(b1-3)Gal = biological target: Gal(b1-3)Gal
Summary of the method: as §1

[11] = biological target: Gal(b1-3)GlcNAc(b1-6)[Gal(b1-3)]GalNAc
Summary of the method: as §1

[12] = biological target: Gal(b1-3)[Fuc(a1-4)]GlcNAc(b1-2)Man(a1-3)[Gal(b1-3)[Fuc(a1-4)]GlcNAc(b1-2)Man(a1-6)]Man(b1-4)GlcNAc(b1-4)[Fuc(a1-6)]GlcNAc
Summary of the method: as §1

[13] = biological target: Gal(b1-4)GlcNAc(b1-2)Man(a1-3)[Gal(b1-4)GlcNAc(b1-2)Man(a1-6)]Man(b1-4)GlcNAc(b1-4)GlcNAc
Summary of the method: as §1

[14] = biological target: Gal(b1-4)GlcNAc(b1-2)Man(a1-3)[GlcNAc(b1-4)][Gal(b1-4)GlcNAc(b1-2)Man(a1-6)]Man(b1-4)GlcNAc(b1-4)GlcNAc
Summary of the method: as §1

[15] = biological target: Gal(b1-4)GlcNAc(b1-2)[Gal(b1-4)GlcNAc(b1-4)]Man(a1-3)[GlcNAc(b1-4)][Gal(b1-4)GlcNAc(b1-2)[Gal(b1-4)GlcNAc(b1-6)]Man(a1-6)]Man(b1-4)GlcNAc(b1-4)GlcNAc
Summary of the method: as §1

[16] = biological target: Gal(b1-4)GlcNAc(b1-2)[Gal(b1-4)GlcNAc(b1-6)]Man(a1-6)[GlcNAc(b1-4)][Gal(b1-4)GlcNAc(b1-2)Man(a1-3)]Man(b1-4)GlcNAc(b1-4)GlcNAc
Summary of the method: as §1

[17] = biological target: Gal(b1-4)GlcNAc(b1-3)Gal(b1-4)GlcNAc(b1-3)Gal(b1-4)GlcNAc(b1-2)Man(a1-3)[Gal(b1-4)GlcNAc(b1-3)Gal(b1-4)GlcNAc(b1-3)Gal(b1-4)GlcNAc(b1-2)Man(a1-6)]Man(b1-4)GlcNAc(b1-4)GlcNAc
Summary of the method: as §1

[18] = biological target: Gal(b1-4)GlcNAc(b1-3)Gal(b1-4)GlcNAc(b1-3)Gal(b1-4)GlcNAc(b1-3)Gal(b1-4)GlcNAc(b1-2)[Gal(b1-4)GlcNAc(b1-3)Gal(b1-4)GlcNAc(b1-3)Gal(b1-4)GlcNAc(b1-3)Gal(b1-4)GlcNAc(b1-6)]Man(a1-6)[Gal(b1-4)GlcNAc(b1-3)Gal(b1-4)GlcNAc(b1-3)Gal(b1-4)GlcNAc(b1-3)Gal(b1-4)GlcNAc(b1-2)Man(a1-3)]Man(b1-4)GlcNAc(b1-4)[Fuc(a1-6)]GlcNAc
Summary of the method: as §1

[19] = biological target: Gal(b1-4)GlcNAc(b1-3)Gal(b1-4)GlcNAc(b1-3)Gal(b1-4)GlcNAc(b1-3)Gal(b1-4)GlcNAc(b1-3)Gal(b1-4)GlcNAc(b1-3)Gal(b1-4)GlcNAc(b1-2)Man(a1-3)[Gal(b1-4)GlcNAc(b1-3)Gal(b1-4)GlcNAc(b1-3)Gal(b1-4)GlcNAc(b1-3)Gal(b1-4)GlcNAc(b1-3)Gal(b1-4)GlcNAc(b1-3)Gal(b1-4)GlcNAc(b1-2)Man(a1-6)]Man(b1-4)GlcNAc(b1-4)GlcNAc
Summary of the method: as §1

Gal3S(b1-4)Glc6S = biological target: Gal3S(b1-4)Glc6S
Summary of the method: as §1

Gal6S(b1-4)GlcNAc6S = biological target: Gal6S(b1-4)GlcNAc6S
Summary of the method: as §1

GalNAc(a1-3)Gal = biological target: GalNAc(a1-3)Gal
Summary of the method: as §1

GalNAc(a1-3)GalNAc = biological target: GalNAc(a1-3)GalNAc
Summary of the method: as §1

GalNAc(b1-3)GalNAc = biological target: GalNAc(b1-3)GalNAc
Summary of the method: as §1

GalNAc(b1-4)GlcNAc = biological target: GalNAc(b1-4)GlcNAc
Summary of the method: as §1

[20] = biological target: GalNAc(b1-4)GlcNAc(b1-2)Man
Summary of the method: as §1

GalNAc(b1-4)GlcNAc6S = biological target: GalNAc(b1-4)GlcNAc6S
Summary of the method: as §1

GalNAc(b1-6)GalNAc = biological target: GalNAc(b1-6)GalNAc
Summary of the method: as §1

GlcA(b1-3)Gal = biological target: GlcA(b1-3)Gal
Summary of the method: as §1

[21] = biological target: GlcNAc(a1-4)Gal(b1-3)GlcNAc
Summary of the method: as §1

B1: Cohesin-marm-DC-ASGPR (protein)
chain: LDITSHHHHHHDDLDAVRIKVDTVNAKPGDTVRIPVRFSGIPSKGIANCDFVYSYDPNVLEIIEIEPGDIIVDPNPDKSFDTAVYPDRKIIVFLFAEDSGTGAYAITKDGVFATIVAKVKEGAPNGLSVIKFVEVGGFANNDLVEQKTQFFDGGVNVGDTTEPATPTTPVTTPTTTDDLDAASSKFQRDLVTLRTDFSNFTSNTLAEIQALTSQGSSLQETIASLKAEVEGHKQELQAGASELQEHNKQKAHLGRCPHTCVCPSSFVCVPVHSEILLRVQQLVQDLNKLSCQVAILKNNATTERTCCPINWVEHQGSCYWFSRSGKTWPEAERYCQLENTHLVVINSREEQNFVQAHLGSAYTWMGLSDPEGVWKWVDGTDYSSGFQNWKPGQPDDWQGHGLGGGEDCAHFHPDGRWNDDVCQRSYHWVCEAGLTQASQDSHAS
glycan array binding signal (z-score) [1]: -0.267 | glycan array binding signal (z-score) [2]: -0.236 | glycan array binding signal (z-score) [3]: 4.84 | glycan array binding signal (z-score) [4]: 4.11 | glycan array binding signal (z-score) [5]: -0.282 | glycan array binding signal (z-score) [6]: -0.239 | glycan array binding signal (z-score) [7]: -0.22 | glycan array binding signal (z-score) [8]: 4.32 | glycan array binding signal (z-score) [9]: 4.11 | glycan array binding signal (z-score) [10]: -0.267 | glycan array binding signal (z-score) (Gal(b1-3)Gal): -0.286 | glycan array binding signal (z-score) [11]: -0.272 | glycan array binding signal (z-score) [12]: -0.265 | glycan array binding signal (z-score) [13]: -0.277 | glycan array binding signal (z-score) [14]: -0.308 | glycan array binding signal (z-score) [15]: -0.268 | glycan array binding signal (z-score) [16]: -0.307 | glycan array binding signal (z-score) [17]: -0.177 | glycan array binding signal (z-score) [18]: -0.272 | glycan array binding signal (z-score) [19]: -0.295 | glycan array binding signal (z-score) (Gal3S(b1-4)Glc6S): -0.141 | glycan array binding signal (z-score) (Gal6S(b1-4)GlcNAc6S): -0.295 | glycan array binding signal (z-score) (GalNAc(a1-3)Gal): 4.28 | glycan array binding signal (z-score) (GalNAc(a1-3)GalNAc): -0.266 | glycan array binding signal (z-score) (GalNAc(b1-3)GalNAc): -0.307 | glycan array binding signal (z-score) (GalNAc(b1-4)GlcNAc): 4.21 | glycan array binding signal (z-score) [20]: 4.13 | glycan array binding signal (z-score) (GalNAc(b1-4)GlcNAc6S): 4.56 | glycan array binding signal (z-score) (GalNAc(b1-6)GalNAc): -0.303 | glycan array binding signal (z-score) (GlcA(b1-3)Gal): -0.309 | glycan array binding signal (z-score) [21]: -0.3
